Experimental findings from PubChem BioAssay AID624040 (The Scripps Research Institute Molecular Screening Center, 2012) are described below.

Values joined by “and” are separate entries in the source; they are usually repeats but may differ in a detail not shown here. Identical values can stand only once. The campaign covered roughly 360,000 compounds. About 2,100 (0.58%) were called active.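 Rule for the calls: active = inhibition above a per-plate cutoff, the mean of that plate's test compounds plus 3 SD (cut at about 27% in these data); inactive = the rest.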 Shown is part of a subset that was picked to be rich in actives. A structure can be active in one record and inactive in another.

The target in the assay is Muscarinic acetylcholine receptor M5 (Homo sapiens) (UniProt P08912). Put plainly: human M5 muscarinic receptor antagonists, primary screen, CHO cells, Fluo-8 calcium fluorescence (AID 624040).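 Note: 0% = acetylcholine EC80 with DMSO and 100% = DMSO without agonist.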 As to conditions: CHO-hM5 cells, ACh EC80, at 3 µM, stronger effect = higher value.
Chain of Muscarinic acetylcholine receptor M5 (Homo sapiens) (P08912 whole entry, looked up): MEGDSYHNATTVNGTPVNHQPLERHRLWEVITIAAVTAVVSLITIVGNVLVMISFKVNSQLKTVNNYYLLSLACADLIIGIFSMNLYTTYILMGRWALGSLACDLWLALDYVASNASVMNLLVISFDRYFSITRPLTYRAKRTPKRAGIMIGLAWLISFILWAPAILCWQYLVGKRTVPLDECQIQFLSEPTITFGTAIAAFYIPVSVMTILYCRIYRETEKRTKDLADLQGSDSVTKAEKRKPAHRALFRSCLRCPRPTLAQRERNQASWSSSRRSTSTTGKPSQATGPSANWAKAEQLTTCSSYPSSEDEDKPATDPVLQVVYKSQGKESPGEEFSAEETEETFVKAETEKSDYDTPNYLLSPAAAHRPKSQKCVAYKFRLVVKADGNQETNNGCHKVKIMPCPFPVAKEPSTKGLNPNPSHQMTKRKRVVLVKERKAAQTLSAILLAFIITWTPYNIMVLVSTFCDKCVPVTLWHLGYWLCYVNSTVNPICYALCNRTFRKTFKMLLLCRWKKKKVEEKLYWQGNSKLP
On to `COC(CCN(C)C)(c1ccccc1)c1ccccc1`, for which the inhibition (in general, the relative decrease from the control value, in per cent) is 11.5% (inactive).
In the case of `O=C(/C=C(O)/C=C/c1ccc(O)cc1)/C=C/c1ccc(O)cc1` it was 54.8% (active); in that of `CC(C)C(=O)Nc1nnc(Sc2ccc(N(C)C)cc2)s1`, -0.86% (inactive).
In the case of `CN1CCN(S(=O)(=O)c2cccc(C(=O)N3CCc4ccccc43)c2)CC1` it was 5.4% (inactive).
In the case of `CCN(CC)CCOC(=O)c1ccc(NC(=O)CNC(=O)c2ccccc2)cc1` it was 10.2% (inactive); in that of `CCC(C)(C)NC(=O)CN(C(=O)C(=O)Nc1ccc2c(c1)OCCO2)C(C)(C)CC`, 1.43% (inactive); in that of `O=C(CSc1nccc(=O)[nH]1)Nc1ccc(N2CCOCC2)c(Cl)c1`, 12.6% (inactive).
Consider `COc1ccc(C(C(=O)NCC2CCCO2)N(C(=O)Cn2nnc3ccccc32)c2ccc(NC(C)=O)cc2)cc1OC` (stereo not drawn), for which the inhibition is -5.21% (inactive).
As to `CCOC(=O)c1ccc(N/C(=N/S(=O)(=O)c2ccccc2)c2ccccc2)cc1`, the inhibition is -3.7% (inactive).
`C#CC(CCN1CCCCC1)(OC)c1ccccc1` (stereo not drawn): the inhibition was 30.6% (active).
For `Cc1c(-c2ccccc2)nc(N)c(C#N)c1-c1cccs1`, the inhibition is 8.1% (inactive).
The result for `O=C(CCl)Nc1ccc(Sc2ccc(NC(=O)CCl)cc2)cc1` reads 2.24% (inactive).
In the case of `CO/N=C(\C(=O)N[C@@H]1C(=O)N2C(C(=O)O)=C(COC(C)=O)CS[C@H]12)c1csc(N)n1` (stereo in doubt) it was 0.17% (inactive) and 51.3% (active) and 30.6% (active).
The result for `CC(=O)c1c(N2CCOCC2)nc(=S)n(Cc2ccccc2)c1C` reads 10% (inactive); that for `COc1ccccc1NC(=O)N(O)C1(C#N)CCCCC1`, 4.25% (inactive); that for `CCS(=O)(=O)N1CCC(N2CCN(c3ccccc3)CC2)CC1`, 8.56% (inactive).
Take `CCN(CC)c1ccc(NC(=O)CN2CCN(c3ccccn3)CC2)cc1`: the inhibition was 1.09% (inactive).
In the case of `COc1ccc(CNS(=O)(=O)c2cc(-c3cc(C)no3)ccc2C(C)C)cc1`, the inhibition was 27.2% (active).
The result for `CC(=O)c1ccc(S(=O)(=O)N(C)CCCC(=O)N(C)Cc2ccccc2F)cc1` reads -0.62% (inactive).
Turning to `CC(C)c1ccc(NC(=O)CCN2C(=O)c3ccc([N+](=O)[O-])cc3C2=O)cc1`, the inhibition was -6.62% (inactive).
For `Cc1nnc(SCCCCSc2nnc(C)c(=O)[nH]2)[nH]c1=O`, the inhibition was -7.67% (inactive).
Take `Cc1cc(-c2ccc(S(=O)(=O)N3CCN(c4cccc(C(F)(F)F)c4)CC3)s2)on1`: the inhibition was 53.9% (active).
The result for `CC(C)(C)C(=O)/C(C#N)=C/c1ccc(O)cc1` reads 4.34% (inactive); that for `O=S(=O)(NCCc1ccc(Cl)cc1)c1cccs1`, 2.77% (inactive).
In the case of `COc1cccc(CNc2nc(NCc3cccs3)nc3ccsc23)c1` it was 44.2% (active).
For the compound `CC(=O)c1ccc(S(=O)(=O)Nc2ccc(C(=O)NCC(c3ccccc3)N(C)C)cc2)cc1` (stereo not drawn), the inhibition was 0.82% (inactive).
In the case of `O=S(=O)(NCCCc1ccccc1)c1ccc(Br)cc1` it was 6.97% (inactive).
Regarding `O=C(O)C(c1cccs1)C1(O)CCCCC1` (stereo not drawn), the inhibition was 9.55% (inactive).
The result for `CCc1nc2nc(C)c(NS(=O)(=O)c3ccc4c(c3)CCCC4)c(=O)n2[nH]1` reads 17.6% (inactive); that for `CCn1ncc(CNC(=O)C2(C)CC2(Br)Br)c1C` (stereo not drawn), 4.36% (inactive).
On to `Cc1cc(C)c(S(=O)(=O)N2CCCC2CNC(=O)c2ccc3c(c2)OCO3)c(C)c1` (stereo not drawn), for which the inhibition is 10.3% (inactive).
As for `COc1ccc(-n2nnc3c(=O)n(CC(=O)OCc4ccccc4)cnc32)cc1`, the inhibition is 4.49% (inactive).
The result for `CC[C@]12c3[nH]c4ccc(Cl)cc4c3CCN1C(=O)[C@@H](CC(=O)NCCCOC)C[C@@H]2C(=O)N1CCN(C(=O)C2CC2)CC1` reads 0.99% (inactive); that for `COC(=O)C1=C(C)N(c2ccc(C)cc2)/C(=C/c2ccc(O)cc2)C1=O`, 3.87% (inactive).
The result for `COC(=O)[C@]12CCCCC=C1N(CCC1=CCCCC1)C(=O)[C@H](CC(=O)N1CCSCC1)C2` reads 1.29% (inactive).
Turning to `OC(C#CCN1CCOCC1)(c1ccccc1)C1CCCCC1` (stereo not drawn), the inhibition is 7.29% (inactive).
The result for `Cc1ccc(S(=O)(=O)N2CCC(N3CCCCCC3)CC2)cc1` reads 6.92% (inactive); that for `COC(=O)c1ccccc1NC(=O)CN(Cc1ccc(Cl)cc1)S(C)(=O)=O`, 5.2% (inactive); that for `Cc1ccc(NC(=O)c2sccc2C)cc1[N+](=O)[O-]`, 10.3% (inactive).
The result for `N#CC1(Nc2ccc3c4c(cccc24)CC3)CCCCC1` reads 40.5% (active); that for `CC1(C)Cc2nc3sc4c(SCC(=O)NC(c5ccccc5)c5ccccc5)ncnc4c3cc2CO1`, -8.35% (inactive).
In the case of `COC(=O)/C(C#N)=C/c1occc1C` it was 2.54% (inactive); in that of `CN1CCN(C(=O)C2=C[C@H](c3ccc4c(c3)OCO4)C[C@H](OCc3ccc(CO)cc3)O2)CC1`, 3.48% (inactive); in that of `CC/C(=C\c1ccc(Cl)cc1)c1ccncc1`, 4.13% (inactive).
`COC(C[C@H](O)CC(=O)COCc1ccccc1)OC`: the inhibition was 2.21% (inactive).
With `COc1ccc(-c2cc(C(=O)N(C)Cc3ccc(OC)c(OC)c3OC)c3ccccc3n2)cc1OC`, the inhibition is 29.8% (active).
For the compound `Cc1cccc(C)c1NC(=O)C(c1ccc(C(F)(F)F)cc1)n1c(=O)c(-c2ccco2)nc2ccccc21` (stereo not drawn), the inhibition is -5.75% (inactive).
On to `O=C(COc1ccccc1)Nc1cc2c3c(c1)CC(=O)N3CCC2`, for which the inhibition was -0.99% (inactive).
In the case of `O=C(O)c1n[nH]nc1-c1ccccc1` it was -3.66% (inactive).
Turning to `CCOc1ccc(Br)cc1S(=O)(=O)N1CCC(C(=O)O)CC1`, the inhibition was 10.7% (inactive).
As for `O=C(Oc1ccc(-c2nnco2)cc1)c1ccc(F)c(S(=O)(=O)N2CCOCC2)c1`, the inhibition was 27.2% (active).
The result for `O=S(=O)(Nc1ccccc1)c1ccc(NS(=O)(=O)c2cccs2)cc1` reads 3.98% (inactive); that for `Cc1nc(CN(C)C(=O)CC2C(=O)NCCN2Cc2ccc(F)cc2)cs1` (stereo not drawn), -22.7% (inactive).
The result for `CCC(=O)c1ccc(N2CCN(C(=O)c3cc([N+](=O)[O-])ccc3F)CC2)c(F)c1` reads 17.6% (inactive); that for `CCOc1ccc(Br)cc1CSC(=N)N`, 30.2% (active).
The result for `CC(=O)Oc1ccc(C(=O)Nc2nccs2)cc1` reads -0.3% (inactive); that for `CN(C)CCNC(=O)c1ccc(Cl)c2cc3ccccc3nc12`, 0.61% (inactive); that for `O=C(COc1ncnc2ccccc12)NC(=O)NCc1ccccc1`, 6.01% (inactive).
